From ChEMBL document CHEMBL4513146, “CO-ADD screening of Karazin Kharkiv National University (Ukraine) compounds”
Measured potencies and affinities stand elsewhere.

System: Cryptococcus neoformans
Settings: Concentration 32 ug.mL-1; ASSAY_TEST Inhibition of Fungal Growth; detection method Resazurin; Absorption (OD600-OD570); plate type 384well; NBS; CORNING #3640

Compared with `COC(=O)c1ccc(CN(c2ccc(F)cc2)S(=O)(=O)c2cccn3c(C)nnc23)o1`, `COc1ccc(CN(c2ccc(F)cc2)S(=O)(=O)c2cccn3cnnc23)cc1F` is lower in Inhibition: -7.89% for the first, -9.79% for the second.

Compared with `Cc1ccccc1Oc1nccn2c(=O)n(CC(=O)Nc3ccc(C(C)C)cc3)nc12`, `Cc1ccccc1Oc1nccn2c(=O)n(CC(=O)Nc3ccc(C#N)cc3)nc12` is higher in Inhibition: -9.72% for the first, -9.67% for the second.

Going from `CC(C)c1nnc2c(SCC(=O)Nc3ccc(Cl)cc3C(F)(F)F)nc3ccccc3n12` to `CCOc1ccc(-n2ccn3c(SCC(=O)Nc4cc(F)ccc4F)nnc3c2=O)cc1`, the Inhibition rises from -8.02% to -1.21%.

Compared with `C=Cc1ccc(CN(c2cccc(Cl)c2)S(=O)(=O)c2cccn3c(C)nnc23)cc1`, `Cc1ccc(CN(c2ccc(C(C)C)cc2)S(=O)(=O)c2cccn3cnnc23)cc1` is lower in Inhibition: -16.09% for the first, -16.89% for the second.

Going from `COc1ccc2[nH]cc(C(=O)CSc3nnc4c(=O)n(-c5cccc(Cl)c5C)ccn34)c2c1` to `CCOc1ccc(-n2ccn3c(SCC(=O)c4ccc(F)cc4)nnc3c2=O)cc1`, the Inhibition rises from -9.58% to -5.27%.

First: CC(C)CCn1c(=O)c2ccccc2n2c(=O)n(CC#N)nc12
Second: CCCn1c(=O)c2sccc2n2c(=O)n(Cc3ccc(Cl)cc3)nc12
The Inhibition of the first is lower: -29.58% for the first, -22.99% for the second.

Going from `Cc1ccccc1Nc1cc(C)n2c(=O)n(CCOc3ccc(F)cc3)nc2n1` to `Cc1cc(Nc2ccc(F)cc2)nc2nn(CCc3ccccc3)c(=O)n12`, the Inhibition falls from -5.27% to -10.99%.

Going from `Cc1cc2nn(CC(=O)NC3CCCCC3)c(=O)n2c(Nc2ccc(F)c(C)c2)n1` to `Cc1ccc(-c2ccc3nn(CC(=O)NC4CCCCC4)c(=O)n3n2)cc1C`, the Inhibition falls from -7.59% to -9.98%.

Going from `CCOC(=O)c1ccccc1NC(=O)Cn1nc2c(Sc3ccccc3)nccn2c1=O` to `CCOC(=O)c1ccccc1NC(=O)Cn1nc2c(Oc3ccc(C)cc3)nccn2c1=O`, the Inhibition falls from -6.53% to -10.52%.

Going from `O=c1n(Cc2cccc(C(F)(F)F)c2)nc2c(S(=O)(=O)N3CCCCC3)cccn12` to `O=c1n(Cc2cccc(C(F)(F)F)c2)nc2c(S(=O)(=O)N3CCCCCC3)cccn12`, the Inhibition falls from -8.66% to -9.24%.

Compared with `COc1ccc(-c2cc3c4nn(CC(=O)Nc5cccc(OC)c5)c(=O)n4ccn3n2)cc1`, `COc1cccc(NC(=O)Cn2nc3c4cc(-c5ccc(Cl)cc5)nn4ccn3c2=O)c1` is higher in Inhibition: -23.01% for the first, -4.67% for the second.

Compared with `CC(=O)c1ccc(NC(=O)Cn2nc3ccc(-c4ccc(C)cc4)nn3c2=O)cc1`, `CCOC(=O)c1ccc(NC(=O)Cn2nc3ccc(-c4ccc(Cl)cc4)nn3c2=O)cc1` is higher in Inhibition: -11.07% for the first, -7.91% for the second.

Going from `Cc1cc(C)cc(Oc2nccn3c(=O)n(CC(=O)Nc4cccc(Cl)c4)nc23)c1` to `COc1cccc(Oc2nccn3c(=O)n(CC(=O)Nc4cc(F)ccc4F)nc23)c1`, the Inhibition falls from -3.38% to -8.45%.

First: COc1ccc(NC(=O)Cn2nc3c4cc(-c5ccc(C)cc5)nn4ccn3c2=O)c(OC)c1
Second: COc1ccc(-c2cc3c4nn(CC(=O)Nc5cc(C)ccc5C)c(=O)n4ccn3n2)cc1
The Inhibition of the first is lower: -29.92% for the first, -22.77% for the second.

Going from `CC(C)c1ccc(NC(=O)Cn2nc3c(Sc4ccccc4)nccn3c2=O)cc1` to `O=C(Cn1nc2c3cc(-c4ccc(F)cc4)nn3ccn2c1=O)Nc1ccccc1`, the Inhibition falls from -7.48% to -11.97%.

First: Cc1ccc(NC(=O)Cn2nc3ccc(SC(C)(C)C)nn3c2=O)cc1Cl
Second: COc1cccc(NC(=O)Cn2nc3ccc(SCc4ccc(Cl)cc4)nn3c2=O)c1
The Inhibition of the first is lower: -28.11% for the first, -15.62% for the second.

Compared with `CCOc1ccc(-n2ccn3c(SCC(=O)Nc4ccc(Cl)cc4)nnc3c2=O)cc1`, `COc1cccc(NC(=O)Cn2nc3ccc(-c4ccc(Cl)cc4)nn3c2=O)c1` is lower in Inhibition: -6.67% for the first, -14.88% for the second.

Going from `COc1ccc(-c2cc3c4nn(CC(=O)Nc5ccccc5OC)c(=O)n4ccn3n2)cc1` to `CCOc1ccccc1NC(=O)Cn1nc2c(N3CCN(c4ccccc4C)CC3)nccn2c1=O`, the Inhibition rises from -14.32% to -5.29%.

First: Cc1ccc(CNC(=O)Cn2nc3ccc(SCc4ccc(Cl)cc4)nn3c2=O)cc1
Second: Cc1ccc(NC(=O)Cn2nc3cc(C)nc(Nc4ccc(F)cc4)n3c2=O)cc1
The Inhibition of the first is lower: -27.26% for the first, -24.95% for the second.

Compared with `O=C(Cn1nc2ccc(-c3ccccc3)nn2c1=O)NC1CCCCC1`, `COc1cccc(CN(c2ccc(C)c(F)c2)S(=O)(=O)c2ccc3nncn3c2)c1` is higher in Inhibition: -16.53% for the first, -8.8% for the second.
